# According to PubChem BioAssay AID1626 (SRMLSC, 2009):
# About 2,000 (0.91%) of roughly 220,000 compounds were called active. About 2% were inconclusive and are not listed. These entries were drawn from the full list. Measured potencies and affinities stand elsewhere. Unmarked numbers belong to inactive results. Cut-off read from the data, not from the text of the source: inconclusive = inhibition above about 80% without an active follow-up result; inactive = below that; test concentration not stated here.
# Test: M. tuberculosis H37Rv growth inhibitors, H37Rv strain (AID 1626);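 note: bacteria incubated seven days before Alamar blue readout; 0% = bacteria only wells and 100% = bacteria with antibiotic wells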
# Details: active compounds read high, concentration not given here
row,Structure (SMILES),inhibition [%]
1,Cc1cccc(NN=C2c3ccccc3-c3ccccc32)c1,1.34
2,Cc1cc(C)nc(SCc2nnc(SCC(=O)Nc3ccc(C)c(C)c3)o2)n1,0.69
3,Cc1ccc(-c2nn3c(C)nnc3s2)cc1NC(=O)c1ccc(-c2ccc(Cl)cc2Cl)o1,-7.97
4,Cc1ccccc1CSCC(=O)NC1CCCC1,3.78
5,Cc1ccccc1NC(=S)N(C)Cc1cn(C)c2ccccc12,2.82
6,COc1ccc(CCNC(=O)CSc2nnc(-c3ccc(F)cc3)o2)cc1OC,-1.7
7,O=C(CSc1nnc(-c2ccc(F)cc2)o1)NC1CCCCC1,-0.23
8,O=C(O)CCc1nn2c3ccccc3n(CCO)c2nc1=O,2.12
9,Cc1ccc(-c2csc3nc[nH]c(=O)c23)cc1,-5.48
10,S=c1[nH]cnc2scc(-c3ccc(Cl)cc3)c12,76.4
11,Cc1ccc(Cn2c(NS(=O)(=O)c3ccccc3)nc3ccccc32)cc1,84.8
12,O=C(Nc1nc2ccccc2n1CCN1CCCCC1)c1ccco1,6.64
13,O=C(Nc1nc2ccccc2n1Cc1ccc(Cl)cc1)c1ccco1,16.1
14,Cn1c(C(C#N)C(=O)Cc2cccc3ccccc23)nc2ccccc21 (stereo not given),-15.5
15,Nc1nc(NC(=O)/C=C/c2ccccc2)nn1-c1ccccc1,-0.46
16,COc1ccc(/C=C/C(=O)Nc2nc(N)n(-c3ccccc3)n2)cc1,6.8
17,Cn1c(C(C#N)C(=O)c2sc3ccccc3c2Cl)nc2ccccc21 (stereo not given),94.3
18,CCCn1c(NCc2ccco2)nc2ccccc21,-3.29
19,CC(O)C1C(=O)OC2(C)CC(C)(C)NC(=S)N12 (stereo not given),-6.84
20,CCOC(=O)c1c(NC(=O)CC)sc(C(C)=O)c1C,2.45
21,O=C(NN=C1CCCCCC1)c1c[nH]c2ccccc12,-1.9
22,Cn1c2c(c(=O)n(C)c1=O)CN(CCc1ccccc1)CN2,-1.68
23,Cc1cc(C)nc(Nc2nc(=O)c3ccccc3s2)n1,-3.37
24,NC(=O)[C@@H]1CCOc2c(I)cc([N+](=O)[O-])cc2C(=O)N[C@@H](CO)C(=O)NCC(=O)N1,-8.7

row,Structure (SMILES),inhibition [%]
1,CC(=O)N1NC(=Nc2ccccc2)SC1(C)C,-6.07
2,O=C(CN1CCCC1)NCC12CC3CC(CC(C3)C1)C2,-7.14
3,COCCNC(=O)C(c1ccc(Cl)cc1)N(CCOC)C(=O)CCC(=O)Nc1nccs1 (stereo not given),-6.72
4,Cc1cc(C)cc(N(C(=O)CCC(=O)Nc2ccccn2)C(C(=O)NC(C)C)c2ccc(O)cc2)c1 (stereo not given),4.72
5,Nc1nc(SCc2ccc(Cl)cc2Cl)ns1,28.5
6,Nc1nc(NC(=O)c2ccccc2)nn1-c1ccccc1,-1.03
7,Nc1nc(NC(=O)c2ccco2)nn1-c1ccccc1,-7.46
8,COc1ccc(/C=N/NC(=O)c2ccn[nH]2)cc1Cn1nc(C)c([N+](=O)[O-])c1C,1.53
9,O=C(Cc1ccccc1[N+](=O)[O-])N1CCc2ccccc2C1,-4.17
10,CC(OC(=O)CCCOc1ccccc1)C(=O)NC(N)=O (stereo not given),-2.98
11,COCC(C)N=C1NN=C(c2cc(C)n(Cc3ccccc3Cl)c2C)CS1 (stereo not given),5.76
12,Cc1cc(C2=NNC(=NC3CC3)SC2)c(C)n1-c1ccccc1F,-4.49
13,COCCCN=C1NN=C(c2cc(C)n(-c3ccccc3)c2C)CS1,-2.89
14,COCCCN=C1NN=C(c2cc(C)n(Cc3ccco3)c2C)CS1,-3.28
15,O=C(OCC(=O)N1c2ccccc2Sc2ccccc21)C1CC(=O)N(Cc2ccco2)C1 (stereo not given),3.33
16,Brc1ccc(-c2c[n+]3c(n2-c2ccccc2)SCC3)cc1,1.71
17,CCOc1ccccc1CNC(=O)CCN1C(=O)COc2ccccc21,4.08
18,CCOC(=O)C1=C(c2ccccc2)NC(=O)NC1c1ccc(OC)c(OC)c1 (stereo not given),-0.28
19,CCOC(=O)C1=C(c2ccccc2)NC(=O)NC1c1ccc(OCC#N)c(OC)c1 (stereo not given),2.6
20,N#Cc1nc(-c2ccccc2F)oc1NC1CCCCC1,3.24
21,CN(CC(=O)Nc1ccc(Cl)c(Cl)c1)C(=O)/C=C/c1ccc(F)cc1,-5.59
22,CN(CC(=O)Nc1ccc(C#N)cc1)Cc1ccc(Cl)c(Cl)c1,11.2
23,CCOP(=O)(OCC)C(Nc1cccc(C(F)(F)F)c1)c1ccc(F)cc1 (stereo not given),0.98
24,C=CCN=C1NN=C(c2ccc3c(c2)OCCO3)CS1,-5.3

row,Structure (SMILES),inhibition [%]
1,c1cc2c(cc1C1=NNC(=NC3CC3)SC1)OCCO2,-0.26
2,COc1ccccc1NS(=O)(=O)c1cc(NC(=O)c2ccco2)ccc1N1CCOCC1,9.4
3,O=c1[nH]c(=O)n(C2CCCCC2)c(O)c1C1NCCc2ccccc21 (stereo not given),-2.63
4,COc1cc(NC(=S)Nc2ccccn2)cc(OC)c1,14.7
5,Cc1cc(C)c(C)c(S(=O)(=O)N2CCN(C(=S)NCC3CCCO3)CC2)c1C (stereo not given),9.9
6,O=C(Nc1ccccc1O)c1ccc(Cl)cc1,-5.68
7,COc1ccc(C(=O)Nc2cc(Cl)ccc2OC(=O)c2ccc(OC)cc2)cc1,-1.73
8,CN(C)S(=O)(=O)c1cccc(C(=O)OCC(=O)NC2CCCc3ccccc32)c1 (stereo not given),2.51
9,O=C(CSc1nc2ccccc2c(=O)n1-c1ccccc1)N1CCC1,-2.38
10,O=C(Nc1ccc(F)cc1)c1ccccc1Oc1ccc(C(F)(F)F)cc1[N+](=O)[O-],-1.92
11,Cc1ccc(Oc2ccc(C(F)(F)F)cc2[N+](=O)[O-])c([N+](=O)[O-])n1,3.08
12,OCCC1CN(Cc2cnc(-c3ccccc3)s2)CCN1C1CCCCC1 (stereo not given),2.22
13,Cc1cc(C2=NNC(=Nc3ccccc3)SC2)c(C)n1C,0.04
14,Cc1ccc(C2=NNC(=Nc3ccc(F)cc3)SC2)cc1,5.11
15,Fc1ccc(N=C2NN=C(c3cc(F)ccc3F)CS2)cc1,9.64
16,COc1ccc(N=C2NN=C(c3ccc4c(c3)OCCO4)CS2)cc1,-3.14
17,COCCn1c(C)cc(C2=NNC(=Nc3ccc(OC)cc3)SC2)c1C,-6.04
18,Cc1cccc(N=C2NN=C(c3ccc4c(c3)OCCO4)CS2)c1,6.79
19,O=C(CCC1CCCCC1)NNC(=O)c1cnccn1,22.5
20,CCCS(=O)(=O)c1csc(C(=O)OC)c1N,-5.25
21,CS(=O)(=O)c1ccc(C(=O)OCC(=O)NC2CCS(=O)(=O)C2)cc1[N+](=O)[O-] (stereo not given),2.59
22,CC(C)c1ccc(/C=N/NC(=O)c2nnn(-c3nonc3N)c2CSC2=NCCS2)cc1,-0.79
23,COc1cc(C(=O)N2CCN(S(=O)(=O)c3ccc(F)cc3)CC2)cc(OC)c1OC,-4.16
24,CCOC(=O)N1C2=NC(C(=O)OC)=C(C(=O)OC)[C@@H]3N(C)c4ccc(OC)cc4[C@]23C[C@H]1C(=O)OC,5.46

row,Structure (SMILES),inhibition [%]
1,CN1CCc2ccccc2CC1=O,1.98
2,N#CC1=C2SCC(O)(c3ccccc3)N2C(=O)CC1c1cccs1 (stereo not given),3.45
3,N#CC1=C2SCC(O)(c3ccccc3)N2C(=O)CC1c1ccccc1 (stereo not given),-11.4
4,COC(=O)CSc1nnc(CNC(=O)c2ccccc2F)n1-c1ccccc1,-1.52
5,Cc1cccc(N2CCN(C(=O)c3ccncc3)CC2C)c1 (stereo not given),-7.46
6,Cc1cccc(N2CCN(C(=O)c3cc(C)oc3C)CC2C)c1 (stereo not given),4.99
7,Cc1cc(C)cc(NC(=S)/C(=C(\[O-])c2ccc(Cl)cc2Cl)[n+]2ccccc2)c1,6.94
8,Cc1ccc(S(=O)(=O)N2CCCN(S(=O)(=O)c3ccc4c(c3)OCCO4)CC2)cc1,8.01
9,O=C1c2ccccc2S(=O)(=O)c2cc(C(=O)N(c3ccccn3)c3ccccn3)ccc21,-6.02
10,Fc1ccc(-c2nnc3sc(C4COc5ccccc5O4)nn23)cc1 (stereo not given),20.6
11,Clc1ccccc1-c1nnc2sc(C3COc4ccccc4O3)nn12 (stereo not given),3.12
12,O=C(NNc1c(Cl)cccc1Cl)C1CCC1,-0.74
13,Cc1cc(N2CCN(C)CC2)nc2ccc(NC(=S)NCCCN3CCN(C)CC3)cc12,1.11
14,CCCCCOc1ccc(/C=c2\sc3nc(=O)c(-c4ccccc4)nn3c2=O)cc1OC,-2.22
15,Cc1ccccc1NC(=O)/C=C/c1cccc(C(F)(F)F)c1,3.62
16,CCc1ccc(NC(=O)C[n+]2cc(-c3ccc(C)cc3)n3c2CCC3)cc1,0.48
17,Cn1c(NC(=O)C[n+]2cc(-c3ccc(F)cc3)n3c2CCC3)cc(=O)n(C)c1=O,-5.35
18,Cc1ccc(-c2c[n+](CC(=O)Nc3ccccc3C)c3n2CCC3)cc1,5.29
19,Cc1ccc(-c2c[n+](CC(=O)Nc3ccc(C)cc3C)c3n2CCC3)cc1,2.12
20,Cc1ccc(NC(=O)C[n+]2cc(-c3ccccc3)n3c2CCC3)cc1,-1.61
21,O=C(C[n+]1cc(-c2ccc(F)cc2)n2c1CCC2)Nc1nc(-c2ccccc2)cs1,78.7
22,CCCCC(=O)OCC(=O)Nc1ccc(C)c(F)c1,9.33
23,Cc1ccc(NC(=S)N(Cc2cccs2)Cc2cc3cc(C)cc(C)c3[nH]c2=O)cc1,-1.91
